# Like-named read-outs stand apart in the source and are kept apart here.
# Test system: ULK3
# Settings: read-out: apparent Kd, n = 1
substance,measurement,setting,value
Lestaurtinib,potency estimated from few doses,"compound concentrations:100 nM and 1000 nM (sheet 'Lestaurtinib' of Supplementary Table 1),run:Lestaurtinib_02482_R2,Plate:MR011",244 nM
same,potency estimated from few doses,"compound concentrations:100 nM and 1000 nM (sheet 'Lestaurtinib' of Supplementary Table 1),run:Lestaurtinib_02482_R3,Plate:MR011",219 nM
same,potency estimated from few doses,"compound concentrations:100 nM and 1000 nM (sheet 'Lestaurtinib' of Supplementary Table 1),run:Lestaurtinib_02487_R1,Plate:MR012",144 nM
same,potency estimated from few doses,"compound concentrations:100 nM and 1000 nM (sheet 'Lestaurtinib' of Supplementary Table 1),run:Lestaurtinib_02487_R2,Plate:MR012",219 nM
same,potency estimated from few doses,"compound concentrations:100 nM and 1000 nM (sheet 'Lestaurtinib' of Supplementary Table 1),run:Lestaurtinib_02487_R3,Plate:MR012",250 nM
same,potency estimated from few doses,"compound concentrations:100 nM and 1000 nM (sheet 'Lestaurtinib' of Supplementary Table 1),run:Lestaurtinib_02496_R1,Plate:MR013",131 nM
same,potency estimated from few doses,"compound concentrations:100 nM and 1000 nM (sheet 'Lestaurtinib' of Supplementary Table 1),run:Lestaurtinib_02496_R2,Plate:MR013",165 nM
same,potency estimated from few doses,"compound concentrations:100 nM and 1000 nM (sheet 'Lestaurtinib' of Supplementary Table 1),run:Lestaurtinib_02496_R3,Plate:MR013",254 nM
same,potency estimated from few doses,"compound concentrations:100 nM and 1000 nM (sheet 'Lestaurtinib' of Supplementary Table 1),run:Lestaurtinib_02566_R1,Plate:MR014",153 nM
same,potency estimated from few doses,"compound concentrations:100 nM and 1000 nM (sheet 'Lestaurtinib' of Supplementary Table 1),run:Lestaurtinib_02566_R3,Plate:MR014",242 nM
same,potency estimated from few doses,"compound concentrations:100 nM and 1000 nM (sheet 'Lestaurtinib' of Supplementary Table 1),run:Lestaurtinib_02572_R3,Plate:MR015",329 nM
same,potency estimated from few doses,"compound concentrations:100 nM and 1000 nM (sheet 'Lestaurtinib' of Supplementary Table 1),run:Lestaurtinib_02577_R2,Plate:MR016",271 nM
same,potency estimated from few doses,"compound concentrations:100 nM and 1000 nM (sheet 'Lestaurtinib' of Supplementary Table 1),run:Lestaurtinib_02577_R3,Plate:MR016",224 nM
same,potency estimated from few doses,"compound concentrations:100 nM and 1000 nM (sheet 'Lestaurtinib' of Supplementary Table 1),run:Lestaurtinib_02584_R1,Plate:MR017",232 nM
same,potency estimated from few doses,"compound concentrations:100 nM and 1000 nM (sheet 'Lestaurtinib' of Supplementary Table 1),run:Lestaurtinib_02584_R2,Plate:MR017",261 nM
same,potency estimated from few doses,"compound concentrations:100 nM and 1000 nM (sheet 'Lestaurtinib' of Supplementary Table 1),run:Lestaurtinib_02584_R3,Plate:MR017",254 nM
same,potency estimated from few doses,"compound concentrations:100 nM and 1000 nM (sheet 'Lestaurtinib' of Supplementary Table 1),run:Lestaurtinib_02601_R1,Plate:MR018",290 nM
same,potency estimated from few doses,"compound concentrations:100 nM and 1000 nM (sheet 'Lestaurtinib' of Supplementary Table 1),run:Lestaurtinib_02601_R2,Plate:MR018",271 nM
same,potency estimated from few doses,"compound concentrations:100 nM and 1000 nM (sheet 'Lestaurtinib' of Supplementary Table 1),run:Lestaurtinib_02601_R3,Plate:MR018",297 nM
same,potency estimated from few doses,"compound concentrations:100 nM and 1000 nM (sheet 'Lestaurtinib' of Supplementary Table 1),run:Lestaurtinib_02624_R2,Plate:MR020",258 nM
same,potency estimated from few doses,"compound concentrations:100 nM and 1000 nM (sheet 'Lestaurtinib' of Supplementary Table 1),run:Lestaurtinib_02624_R3,Plate:MR020",269 nM
same,potency estimated from few doses,"compound concentrations:100 nM and 1000 nM (sheet 'Lestaurtinib' of Supplementary Table 1),run:Lestaurtinib_02724_R1,Plate:MR021",243 nM
same,potency estimated from few doses,"compound concentrations:100 nM and 1000 nM (sheet 'Lestaurtinib' of Supplementary Table 1),run:Lestaurtinib_02724_R2,Plate:MR021",220 nM
same,potency estimated from few doses,"compound concentrations:100 nM and 1000 nM (sheet 'Lestaurtinib' of Supplementary Table 1),run:Lestaurtinib_02741_R1,Plate:MR023",268 nM
same,potency estimated from few doses,"compound concentrations:100 nM and 1000 nM (sheet 'Lestaurtinib' of Supplementary Table 1),run:Lestaurtinib_02748_R1,Plate:MR024",144 nM
same,potency estimated from few doses,"compound concentrations:100 nM and 1000 nM (sheet 'Lestaurtinib' of Supplementary Table 1),run:Lestaurtinib_02748_R2,Plate:MR024",132 nM
same,potency estimated from few doses,"compound concentrations:100 nM and 1000 nM (sheet 'Lestaurtinib' of Supplementary Table 1),run:Lestaurtinib_02752_R1,Plate:MR025",260 nM
same,potency estimated from few doses,"compound concentrations:100 nM and 1000 nM (sheet 'Lestaurtinib' of Supplementary Table 1),run:Lestaurtinib_02765_R1,Plate:MR026",320 nM
same,potency estimated from few doses,"compound concentrations:100 nM and 1000 nM (sheet 'Lestaurtinib' of Supplementary Table 1),run:Lestaurtinib_02765_R3,Plate:MR026",304 nM
same,potency estimated from few doses,"compound concentrations:100 nM and 1000 nM (sheet 'Lestaurtinib' of Supplementary Table 1),run:Lestaurtinib_02768_R1,Plate:MR028",240 nM
same,potency estimated from few doses,"compound concentrations:100 nM and 1000 nM (sheet 'Lestaurtinib' of Supplementary Table 1),run:Lestaurtinib_02768_R3,Plate:MR028",206 nM
same,potency estimated from few doses,"compound concentrations:100 nM and 1000 nM (sheet 'Lestaurtinib' of Supplementary Table 1),run:Lestaurtinib_02802_R3,Plate:MR029",237 nM
same,potency estimated from few doses,"compound concentrations:100 nM and 1000 nM (sheet 'Lestaurtinib' of Supplementary Table 1),run:Lestaurtinib_02896_R2,Plate:MR030",236 nM
same,potency estimated from few doses,"compound concentrations:100 nM and 1000 nM (sheet 'Lestaurtinib' of Supplementary Table 1),run:Lestaurtinib_02896_R3,Plate:MR030",158 nM
same,potency estimated from few doses,"compound concentrations:100 nM and 1000 nM (sheet 'Lestaurtinib' of Supplementary Table 1),run:Lestaurtinib_03172_R1,Plate:MR031",259 nM
same,potency estimated from few doses,"compound concentrations:100 nM and 1000 nM (sheet 'Lestaurtinib' of Supplementary Table 1),run:Lestaurtinib_03252_R1,Plate:MR032",261 nM
same,potency estimated from few doses,"compound concentrations:100 nM and 1000 nM (sheet 'Lestaurtinib' of Supplementary Table 1),run:Lestaurtinib_03260_R1,Plate:MR033",314 nM

# Source: publication PMC11062922 (Nature Chemical Biology, 2023)
